# Laboratory results taken from PubChem BioAssay (NCI).
# Where “and” joins values, the source holds several entries; their conditions need not be identical. Equal values may be shown once. About 83,000 compounds went through this panel and 20% of them were active in at least one assay; those are over-represented in the sample as a whole.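 Each cell line was grown in a 96-well plate and treated with one concentration of compound for 48 hours. Values below 10 were considered active.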 Calls of active or inactive are those of the source.
# What was measured:
# Test in all cases: NCI-60 one-dose screen, 48 h (100 = growth as untreated, 0 = no growth, -100 = all killed)
# [1] = system: HT29 colon
# [2] = system: SNB-75 CNS
# [3] = system: SNB-19 CNS
# [4] = system: U251 CNS
# [5] = system: PC-3 prostate
# [6] = system: SK-MEL-5 melanoma
# [7] = system: UACC-62 melanoma
# [8] = system: LOX IMVI melanoma
# [9] = system: SK-MEL-28 melanoma
# [10] = system: SK-MEL-2 melanoma
# [11] = system: EKVX NSCLC
# [12] = system: SN12C renal
# [13] = system: UO-31 renal
# [14] = system: TK-10 renal
# [15] = system: CAKI-1 renal; settings: 10 µM unless noted
# [16] = system: A498 renal
# [17] = system: CCRF-CEM leukemia
# [18] = system: MOLT-4 leukemia
# [19] = system: ACHN renal; settings: 10 µM unless noted
# [20] = system: HCT-15 colon; settings: 10 µM unless noted
smiles,measurement,setting,value
O=c1ccc2nc(-c3ccccn3)nn(-c3ccccc3)c-2c1,growth,[1]; 10 µM unless noted,-44.2% (active)
same,growth,[2]; 10 µM unless noted,98.4% (inactive)
same,growth,[3]; 10 µM unless noted,98.9% (inactive)
same,growth,[4]; 10 µM unless noted,98.3% (inactive)
same,growth,[5]; 10 µM unless noted,89% (inactive)
same,growth,[6]; 10 µM unless noted,36% (inactive)
same,growth,[7]; 10 µM unless noted,72.7% (inactive)
same,growth,[8]; 10 µM unless noted,11.7% (inactive)
same,growth,[9]; 10 µM unless noted,70.7% (inactive)
same,growth,[10]; 10 µM unless noted,106% (inactive)
same,growth,[11]; 10 µM unless noted,115% (inactive)
same,growth,[12]; 10 µM unless noted,84.6% (inactive)
same,growth,[13]; 10 µM unless noted,40.1% (inactive)
same,growth,[14]; 10 µM unless noted,-70.9% (active)
same,growth,[15],72.5% (inactive)
same,growth,[16]; 10 µM unless noted,91.9% (inactive)
same,growth,[17]; 10 µM unless noted,8.49% (active)
same,growth,[18]; 10 µM unless noted,5.56% (active)
O=C1/C(=C/c2ccccc2[N+](=O)[O-])Cc2ccccc21,growth,[1]; 10 µM unless noted,-44% (active) and -37.1% (active)
same,growth,[2]; 10 µM unless noted,40.8% (inactive) and 43.5% (inactive)
same,growth,[3]; 10 µM unless noted,93.7% (inactive) and 74.1% (inactive)
same,growth,[4]; 10 µM unless noted,24.9% (inactive) and 32.7% (inactive)
same,growth,[5]; 10 µM unless noted,27.2% (inactive) and 30.4% (inactive)
same,growth,[6]; 10 µM unless noted,47.2% (inactive) and 69.5% (inactive)
same,growth,[7]; 10 µM unless noted,29.5% (inactive) and 25.5% (inactive)
same,growth,[8]; 10 µM unless noted,-61.1% (active) and 5.09% (active)
same,growth,[9]; 10 µM unless noted,45.9% (inactive) and 4.22% (active)
same,growth,[10]; 10 µM unless noted,68.4% (inactive) and 80.5% (inactive)
same,growth,[12]; 10 µM unless noted,20.3% (inactive) and 48.5% (inactive)
same,growth,[13]; 10 µM unless noted,-66.2% (active) and 25.9% (inactive)
same,growth,[14]; 10 µM unless noted,-15.6% (active) and 21.2% (inactive)
same,growth,[19],-23.9% (active) and -43.3% (active)
same,growth,[15],-10.6% (active) and -9.61% (active)
same,growth,[16]; 10 µM unless noted,-18.3% (active) and 14.1% (inactive)
same,growth,[17]; 10 µM unless noted,-0.132% (active) and 4.53% (active)
same,growth,[18]; 10 µM unless noted,-1.54% (active) and 13.5% (inactive)
CCOC(=O)c1cnn(-c2ccc(S(N)(=O)=O)cc2)c1N,growth,[2]; 10 µM unless noted,78.1% (inactive)
same,growth,[3]; 10 µM unless noted,100% (inactive)
same,growth,[4]; 10 µM unless noted,103% (inactive)
same,growth,[5]; 10 µM unless noted,103% (inactive)
same,growth,[6]; 10 µM unless noted,113% (inactive)
same,growth,[7]; 10 µM unless noted,97.5% (inactive)
same,growth,[8]; 10 µM unless noted,96.9% (inactive)
same,growth,[9]; 10 µM unless noted,106% (inactive)
same,growth,[10]; 10 µM unless noted,93.6% (inactive)
same,growth,[11]; 10 µM unless noted,101% (inactive)
same,growth,[12]; 10 µM unless noted,98% (inactive)
same,growth,[13]; 10 µM unless noted,64.8% (inactive)
same,growth,[14]; 10 µM unless noted,99.6% (inactive)
same,growth,[19],116% (inactive)
same,growth,[15],150% (inactive)
same,growth,[16]; 10 µM unless noted,70.4% (inactive)
same,growth,[17]; 10 µM unless noted,85.3% (inactive)
same,growth,[18]; 10 µM unless noted,100% (inactive)
COc1ccc(C(=O)/C=C/c2ccc(OCc3cccc(C(F)(F)F)c3)c(OC)c2)cc1OC,growth,[1]; 10 µM,54.3% (inactive)
same,growth,[1]; 100 µM,19.6% (inactive)
same,growth,[2]; 10 µM,93.6% (inactive)
same,growth,[2]; 100 µM,-27.5% (active)
same,growth,[3]; 10 µM,93.9% (inactive)
same,growth,[3]; 100 µM,-21.9% (active)
same,growth,[4]; 10 µM,75% (inactive)
same,growth,[4]; 100 µM,-51.7% (active)
same,growth,[5]; 10 µM,69.1% (inactive)
same,growth,[5]; 100 µM,-7.78% (active)
same,growth,[6]; 10 µM,76.5% (inactive)
same,growth,[6]; 100 µM,-34.4% (active)
same,growth,[7]; 10 µM,78.4% (inactive)
same,growth,[7]; 100 µM,20.7% (inactive)
same,growth,[8]; 10 µM,51% (inactive)
same,growth,[8]; 100 µM,10% (inactive)
same,growth,[9]; 10 µM,101% (inactive)
same,growth,[9]; 100 µM,46.3% (inactive)
same,growth,[10]; 10 µM,89.1% (inactive)
same,growth,[10]; 100 µM,32.6% (inactive)
same,growth,[11]; 10 µM,114% (inactive)
same,growth,[11]; 100 µM,16.1% (inactive)
same,growth,[12]; 10 µM,97% (inactive)
same,growth,[12]; 100 µM,17% (inactive)
same,growth,[13]; 10 µM,67.2% (inactive)
same,growth,[13]; 100 µM,24.6% (inactive)
same,growth,[14]; 10 µM,117% (inactive)
same,growth,[14]; 100 µM,7.32% (active)
same,growth,[19],93.4% (inactive)
same,growth,[16]; 10 µM,93.9% (inactive)
same,growth,[16]; 100 µM,-12.8% (active)
same,growth,[17]; 10 µM,51.1% (inactive)
same,growth,[17]; 100 µM,12.6% (inactive)
same,growth,[18]; 10 µM,42.2% (inactive)
same,growth,[18]; 100 µM,-3.95% (active)
O=c1c(/C=C/c2ccco2)nnc2sc(Nc3ccc(Cl)cc3)nn12,growth,[20],108% (inactive)
same,growth,[2]; 10 µM unless noted,79.9% (inactive)
same,growth,[3]; 10 µM unless noted,94.2% (inactive)
same,growth,[4]; 10 µM unless noted,108% (inactive)
same,growth,[5]; 10 µM unless noted,92.2% (inactive)
same,growth,[6]; 10 µM unless noted,93.5% (inactive)
same,growth,[7]; 10 µM unless noted,92.4% (inactive)
same,growth,[8]; 10 µM unless noted,97.6% (inactive)
same,growth,[10]; 10 µM unless noted,95.6% (inactive)
same,growth,[11]; 10 µM unless noted,90.9% (inactive)
same,growth,[12]; 10 µM unless noted,107% (inactive)
same,growth,[13]; 10 µM unless noted,79% (inactive)
same,growth,[14]; 10 µM unless noted,146% (inactive)
same,growth,[19],98.2% (inactive)
same,growth,[16]; 10 µM unless noted,108% (inactive)
same,growth,[17]; 10 µM unless noted,98% (inactive)
same,growth,[18]; 10 µM unless noted,95.7% (inactive)
